ChEMBL document CHEMBL1157539, “Thousands of chemical starting points for antimalarial lead identification” (Nature, 2010)

Each molecule was assayed on Plasmodium falciparum (assay: GSK_TCMDC: Inhibition of Plasmodium falciparum 3D7 in whole red blood cells, using parasite LDH activity as an index of growth. Test compounds present at 2uM).
Format: functional

Compared with `Cn1c(Cc2ccccc2)nnc1Sc1ccc(C#N)c([N+](=O)[O-])c1`, `CCC1(c2ccccc2)N=C(N)N(CCCc2ccccc2)C1=O` (stereo not given) is lower in Inhibition: 93% for the first, 90% for the second.

First: COc1ccc(C(=O)N2CCc3cc4nccc(N5CCN6CCC[C@H]6C5)c4cc32)cc1
Second: COc1ccc(CN2CCN(C(=O)c3cccs3)CC2)c(O)c1
The Inhibition of the first is higher: 98% for the first, 97% for the second.

First: CC(Oc1ccc(NC(=O)c2cccs2)cc1)C(=O)c1ccc(Cl)cc1 (stereo not given)
Second: Cc1cccc(C(=O)NC(NC(=S)Nc2ccc([N+](=O)[O-])cc2)C(Cl)(Cl)Cl)c1 (stereo not given)
The Inhibition of the first is lower: 92% for the first, 96% for the second.

First: CCCCc1ccc(-c2ccc3[nH]c(C)c(Br)c(=O)c3c2)cc1
Second: CN(C)CCCNCCS(=O)(=O)c1cccc(Nc2ccc(-c3cccc(N(C)C)c3)cn2)c1
The Inhibition of the first is lower: 97% for the first, 98% for the second.

`COc1cc2nc(C)nc(Nc3ccc(Cc4ccccc4)cc3)c2cc1OC.Cl` and `Oc1ccc2nc(NCCCc3ccccc3)nc(NCCCc3ccccc3)c2c1` are the same in Inhibition: 100% for the first, 100% for the second.

First: Cc1noc(-c2ccc(O)cc2O)c1-c1ccc2c(c1)OCCCO2
Second: COc1ccc2ncc(Cl)c(CCN3CC[C@@H](CNCc4cc5c(cn4)OCS5)C3)c2n1.Cl
The Inhibition of the first is higher: 100% for the first, 99% for the second.

First: CN1CCN(c2nsc3ccc(-c4ccc(NC(=O)Nc5cc(C(F)(F)F)ccc5F)cc4)cc23)CC1.O=C(O)C(F)(F)F
Second: O=C1NC(=O)C(c2cccc(NC(=O)c3ccncc3)c2)=C1c1ccccc1
The Inhibition of the first is lower: 99% for the first, 100% for the second.

`O=C(c1cc2cccc([N+](=O)[O-])c2[nH]1)N1CCC(CCN2CCC(c3c[nH]c4ccccc34)CC2)CC1` showed an Inhibition of 89%.
